The values that follow come from PubChem BioAssay AID939 (National Center for Advancing Translational Sciences (NCATS), 2007).

Results filed as inconclusive are left out.

The nature of the test: Confirmation Concentration-Response Assay for Agonists of the Thyroid Stimulating Hormone Receptor. Note: reference of the scale not given here. The settings on record: HEK293 TSHR-CNG cells, membrane potential dye, cAMP; measured here: parental HEK293 counter-screen max. Summed up: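 HEK 293 cells stably expressing TSHR and a cAMP-gated CNG channel; membrane potential dye with 100 uM RO 20-1724, compound added 30 min before fluorescence read (590 nm emission). Parental CNG-only HEK 293 cells served as counter-line.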
Consider `COc1ccc(C(=O)N(Cc2ccco2)Cc2cccs2)c(O)c1`, for which the max response was -7.34%.
The figure for `Cc1cccc(NC(=O)CSc2nnc(-c3ccccc3)n2N)c1C` is -2.22%.
Under `COCCNC(=O)C(c1ccccc1)N(Cc1cccs1)C(=O)Cn1nnc2ccccc21` (stereo not given) stands 6.98%; under `O=C(COC(=O)C1c2ccccc2Oc2ccccc21)Nc1ccc2c(c1)OCO2`, 8.54%.
As for `COc1ccc(S(=O)(=O)NCCC(=O)NCc2ccc(F)cc2)cc1`, the max response is -8.89%.
The figure for `CCOC(=O)c1cnc(-n2nc(C)cc2C)nc1-n1nc(C)cc1C` is -6.3%; for `COc1cc(OC)cc(-c2nnc(SCC(=O)N(C(C)C)C(C)C)o2)c1` it is 16.6%.
Regarding `Oc1ccccc1Cn1c(-c2ccccc2O)nc2ccccc21`, the max response is -14.6%.
The figure for `CCC(C)(C)n1nnnc1CN(Cc1ccco1)Cc1cc2cc3c(cc2[nH]c1=O)OCO3` is -12.1%; for `Cc1cc(-n2c(C)cc(C(=O)CSc3nnnn3-c3ccc(Cl)cc3)c2C)no1` it is 13.5%.
As for `O=C(COC(=O)C12CC3CC(CC(C3)C1)C2)NCc1ccco1`, the max response was -5.29%.
Under `Cc1cc(SCNC(=O)c2ccccc2)ncn1` stands -2.72%; under `CCOC(=O)c1ccc(NC(=O)c2ccc(CN3CCOCC3)cc2)cc1`, 11%.
The figure for `COc1cccc(C2CC(c3ccccc3OC)n3nc(N)nc3N2)c1` (stereo not given) is 6.01%; for `Cc1ccc(N(CC(=O)NCc2ccco2)S(=O)(=O)c2ccccc2)cc1` it is -6.79%.
The figure for `Cc1ccccc1NC(=O)CSc1nnc(-c2ccoc2C)n1CCc1ccccc1` is 20.3%.
`CC1(C)c2ccccc2N2CC(=O)NC21/C=C/c1ccco1` (stereo not given): the max response was determined as 9.74%.
As to `CCOc1ccc(N(CC(=O)Nc2ccc(C)cc2)S(=O)(=O)c2c(C)noc2C)cc1`, the max response is 5.32%.
Under `Cc1ccccc1-n1nc(C)c2cc(C(=O)N3CCN(S(=O)(=O)c4ccc(F)cc4)CC3)sc21` stands -1.22%; under `Cc1occc1-c1nnc(SCC(=O)NCc2ccc3c(c2)OCO3)n1CC(C)C`, 9.78%; under `O=c1c2ccccc2ncn1-c1ccc2c(c1)OCCO2`, 6.03%.
The figure for `Cc1ccc(-n2nc(-c3ccc(N)cc3)cc2N)cc1` is -8.96%.
`CCCC(=O)C1=C(SCC)CC(C)(C)C(C(=O)OC)C1=O` (stereo not given): the max response stood at 9.56%.
Under `O=C1CC(c2ccco2)CC2=C1C(c1ccccc1)n1nc(C(F)(F)F)nc1N2` (stereo not given) stands -7.22%; under `O=C1C2C3CCCC3=C3CCCC3C2C(=O)N1c1ccc(Cl)cc1` (stereo not given), -8.66%.
Consider `CCOC(=O)C1C(=O)Nc2nc(C)nn2C1c1ccccc1` (stereo not given), for which the max response was -7.34%.
Under `Cc1cc(Cl)c(S(=O)(=O)Nc2ccc3c(c2)OCO3)cc1OCC(N)=O` stands -8.28%.
Turning to `NC(=O)c1nsc(C(=O)N(CC(=O)NCc2ccc3c(c2)OCO3)C2CCCC2)c1N`, the max response was found to be 7.46%.
Under `CCOC(=O)CSc1nnc(NC(=O)c2cccc(S(=O)(=O)N3CCCCC3)c2)s1` stands -6.14%; under `COc1cc2c(N3CCOCC3)cc(O)c(CC(=O)Nc3ccccc3)c2cc1OC`, -10.7%.
